Laboratory results from PMC7826789 (International Journal of Molecular Sciences, 2021).

These compounds were tested on T1, TRKC. Conditions: Compound Concentration (nM):1000.
T1 construct: gene NTRK3
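Also: KINOMEscan scanMAX binding as percent activity remaining versus control; lower means stronger binding.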

Row | SMILES | Percent Control [%]
1 | Cl.O=C(Nc1ccc(Oc2ccc3[nH]c(NC(=O)c4ccco4)nc3c2)cc1)Nc1cc(C(F)(F)F)ccc1F [GW683134A] | 3
2 | CN(C)CCNC(=O)Nc1ccc(N(C)c2ccnc(Nc3ccc(CS(C)(=O)=O)cc3)n2)cc1.Cl [GW830900A] | 57
3 | CCn1c(-c2nonc2N)nc2c(C#CC(C)(C)O)nc(OCCNC)cc21.Cl [GSK949675] | 100
4 | NS(=O)(=O)c1ccc(N/N=C2\C(=O)Nc3ccc(C(=O)NCc4ccncc4)cc32)cc1 [GW300657X] | 37
5 | Cl.O=S1CCN(Cc2ccc(-c3ccc4ncnc(Nc5ccc(OCc6ccccc6)c(F)c5)c4c3)o2)CC1 [GW576924A] | 100
6 | Cl.O=C(O[C@H]1CN[C@H](C#Cc2cc3ncnc(Nc4ccc5c(cnn5Cc5ccccc5)c4)c3s2)C1)N1CCOCC1 [GSK200398A] | 95

These compounds were tested on TRPM6. Conditions: Compound Concentration (nM):1000.

Row | SMILES | Percent Control [%]
7 | CN1CCN(C(=O)c2ccc(NC(=O)Nc3ccc(N(C)c4ccnc(Nc5ccc(CS(C)(=O)=O)cc5)n4)cc3)cc2)CC1.Cl [GW830263A] | 91
8 | COc1cc2ncnc(Nc3ccc4c(cnn4Cc4ccccc4)c3)c2cc1OC.Cl [GW282449A] | 87
9 | CC1=C(C(=O)Nc2ccc3[nH]ncc3c2)C(c2ccc3ccccc3c2)CC(=O)N1 (stereo not shown) [GSK270822A] | 82
10 | O=C(Nc1n[nH]c2nc(-c3ccc(O)cc3)c(Br)cc12)C1CC1 [SB-725317] | 100
11 | CCS(=O)(=O)c1ccc(OC)c(Nc2ncc(-c3cccc(F)c3)o2)c1 [GW621970X] | 88
12 | COc1ccc2cc(-c3c(-c4ccncc4)nc(-c4ccc(S(C)(=O)=O)cc4C)n3C)ccc2c1 [SB-633825] | 71
13 | COc1ccccc1-c1cc(/C=C2\C(=O)Nc3ncc(Br)cc32)cc(Br)c1O [GW442130X] | 100
14 | CN(C)c1cc2c(Nc3ccc4c(cnn4Cc4ccccc4)c3)ncnc2cn1 [GW282974X] | 92
15 | COc1ccc2[nH]c3c4[nH]c5ccc(OC)cc5c4c4c(c3c2c1)C(=O)NC4=O [GW296115X] | 79
16 | COc1cccc(-n2ncc3c(N/N=C/c4ccncc4)ncnc32)c1 [GW784752X] | 89
17 | CC1=C(C(=O)Nc2ccc3[nH]ncc3c2)C(c2ccc(Cl)c(Cl)c2)CC(=O)N1 (stereo not shown) [GSK299115A] | 87
18 | COc1ccc(COc2ccc(Cc3cnc(N)nc3N)cc2OC)cc1 [GW632580X] | 89
19 | NS(=O)(=O)c1ccc(N/N=C2\C(=O)Nc3ccc(Cl)cc32)cc1 [GW280670X] | 100
20 | COc1cccc(-c2c[nH]c3c(N/N=C/c4ccncc4)ncnc23)c1 [GW814408X] | 97
21 | COC(=O)Nc1nc2ccc(Oc3ccc(NC(=O)Nc4cc(C(F)(F)F)ccc4F)cc3)cc2s1.Cl [GW693917A] | 73
22 | COc1ccc2c(-c3ccnc(Nc4cccc(OC(F)(F)F)c4)n3)cnn2n1 [GW810372X] | 92
23 | NS(=O)(=O)c1ccc(N/N=C2\C(=O)Nc3ccc(-c4cnco4)cc32)cc1 [GW276655] | 89
24 | Cl.c1ccc(Cc2nc3ccc(Nc4ncnc5ccccc45)cc3[nH]2)cc1 [GR269666A] | 97
25 | C/C(Nc1ccc(S(N)(=O)=O)cc1)=C1/C(=O)Nc2ccccc21 [GW335962X] | 84
26 | COc1cc(N2CCN(C(C)C)CC2)ccc1Nc1nc(Nc2ccc(F)cc2C(=O)NC[C@@H](O)CO)c2cc[nH]c2n1 [GSK1392956A] | 82

Row | SMILES | Percent Control [%]
27 | Nc1ncnc2occ(-c3ccc(NC(=O)Nc4cc(C(F)(F)F)ccc4F)cc3)c12 [GW770249X] | 100
28 | CC(C)COC(=O)c1ccc2c(c1)/C(=C/Nc1ccc(S(N)(=O)=O)cc1)C(=O)N2 [GW416981X] | 100
29 | Cl.O=C(Nc1ccc(Oc2ccc3[nH]c(NC(=O)c4ccccc4)nc3c2)cc1)Nc1cc(C(F)(F)F)ccc1F [GW709042A] | 100
30 | CCc1ccc(Oc2nccc(-c3c(-c4ccc(F)cc4)ncn3C3CCNCC3)n2)cc1 [SB-242719] | 100
31 | COc1cc(C)c(N(C)C(=O)CN(C)C)cc1Nc1nc(Nc2cccc(F)c2C(N)=O)c2cc[nH]c2n1 [GSK2219385] | 100
32 | NS(=O)(=O)c1ccc(Nc2ncc(-c3ccccc3)o2)cc1 [GW572399X] | 100
33 | CCS(=O)(=O)c1ccc(OC)c(Nc2ncc(-c3cccc(OC)c3)o2)c1 [GW580509X] | 100
34 | C[C@@H](Oc1cc(-n2cnc3ccc(OC4CCN(C)CC4)cc32)sc1C(N)=O)c1ccccc1Cl [GSK579289A] | 88
35 | COc1cc2ncn(-c3cc(O[C@H](C)c4ccccc4Cl)c(C(N)=O)s3)c2cc1OC [GSK237701A] | 89
36 | O=C1Nc2ccc(C(=O)c3ccco3)cc2C1=Cc1cc(Cl)c(O)c(Cl)c1 [GW406108X] | 95
37 | Cc1cc(O)cc(C)c1/C=C/c1cncc(C(N)=O)c1 [GW435821X] | 100
38 | COc1cc(/C=N/Nc2ncnc3[nH]ncc23)ccc1O [GW578748X] | 95
39 | COc1cc(C=NNc2ncnc3c2cnn3-c2ccccc2)ccc1O [GW513184X] | 100
40 | NS(=O)(=O)c1ccc(N/N=C2\C(=O)Nc3ccc(C(=O)NCCc4c[nH]cn4)cc32)cc1 [GW300660X] | 100
41 | Cl.O=C(Nc1ccc(Oc2ccc3[nH]c(NC(=O)c4ccco4)nc3c2)cc1)Nc1cc(C(F)(F)F)ccc1F [GW683134A] | 100
42 | CN(C)CCNC(=O)Nc1ccc(N(C)c2ccnc(Nc3ccc(CS(C)(=O)=O)cc3)n2)cc1.Cl [GW830900A] | 100
43 | CCn1c(-c2nonc2N)nc2c(C#CC(C)(C)O)nc(OCCNC)cc21.Cl [GSK949675] | 100
44 | NS(=O)(=O)c1ccc(N/N=C2\C(=O)Nc3ccc(C(=O)NCc4ccncc4)cc32)cc1 [GW300657X] | 89
45 | Cl.O=S1CCN(Cc2ccc(-c3ccc4ncnc(Nc5ccc(OCc6ccccc6)c(F)c5)c4c3)o2)CC1 [GW576924A] | 92
46 | Cl.O=C(O[C@H]1CN[C@H](C#Cc2cc3ncnc(Nc4ccc5c(cnn5Cc5ccccc5)c4)c3s2)C1)N1CCOCC1 [GSK200398A] | 96
